The full ranking holds about 16,000 sequences; the median of “Z-score” is about -0.37, and the highest 2% start at about 3.2. Many of the other results were omitted from the sample, so the highest values are more common in it than they were.
What follows are sequences tested on RBM10 RRM1-ZnF (GST-tagged construct) (assay: RNAcompete 7-mer binding Z-score; higher = stronger binding preference).
Description: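 RNAcompete: 20 pmol GST-tagged RBM10 RNA-binding constructs were incubated with a designed RNA pool of about 241,000 sequences up to 41 nt (1.5 nmol) on glutathione beads for 30 min at 4 °C and washed. Bound RNAs were identified by microarray hybridisation. Each RNA 7-mer is scored by a one-sided Z-score of its enrichment, computed over probes that contain the 7-mer within longer pool sequences.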

| Sequence | RNAcompete 7-mer binding Z-score |
| --- | --- |
| GGUGGAG | 4.02 |
| GAAGGAC | 2.33 |
| UUUAGGC | -0.321 |
| GAAGUGU | 1.08 |
| CGGGGUU | 2.77 |
| GGGGACG | 2.55 |
| CAGGGAA | 2.96 |
| AAGUGGU | 1.82 |
| GAUGAGG | 3.56 |
| UUAUCGG | -0.171 |
| GUUUGUG | 0.865 |
| ACGGGGC | 2.26 |
| CAGAAGG | 1.57 |
| AAGGAAG | 3.84 |
| AGGAUUG | 1.5 |
| AAACCUC | -0.802 |
| GAGGGAG | 3.2 |
| GGGAAUU | 2.4 |
| AGGAUAG | 2.16 |
| CAGGGGA | 2.99 |
| UAAGGUA | 1.5 |
| GGGUAGG | 4.65 |
| UGGGAGC | 2.86 |

| Sequence | RNAcompete 7-mer binding Z-score |
| --- | --- |
| UGGCGGG | 3.47 |
| UAGUCAU | -0.444 |
| GGGUAAG | 4.39 |
| UGGGUAU | 2.37 |
| CCGGGGA | 1.27 |
| AGAUAGG | 2.44 |
| UGAGGGA | 4.02 |
| UAAAGGG | 2.85 |
| AUGUGGC | 0.586 |
| AAAUCCC | -0.86 |
| AUCCGAU | -0.717 |
| GUGACGG | 2.02 |
| AGGGUUG | 3.8 |
| GGCUUUA | -0.418 |
| GGUGGAU | 2.75 |
| CAUCAAG | -0.47 |
| UUGGGUA | 2.33 |
| UUCUUAG | -0.698 |
| CGUGAUC | -0.704 |
| GGGUGGG | 4.82 |
| AGCCUUU | -1 |
| CGGUGUG | 1.72 |
| AUAAAGG | 1.64 |

| Sequence | RNAcompete 7-mer binding Z-score |
| --- | --- |
| GCAUUCU | -0.785 |
| AGAUGGA | 2.97 |
| CCGGGUG | 1.47 |
| UUAGGGU | 2.78 |
| UGACACG | 0.0138 |
| AGGGAAU | 3.05 |
| AAACCAG | -0.324 |
| ACAGAGG | 1.59 |
| GGGUAGA | 3.74 |
| CUGCGCU | -0.633 |
| GUACCAG | -0.035 |
| UGCUAGA | -0.233 |
| AUAUCCU | -0.789 |
| GGGCAUA | 1.66 |
| AAGAGCG | 0.836 |
| GAGGGCA | 2.12 |
| GGGGUGC | 2.92 |
| CCUCGGG | 0.423 |
| AGGGGCA | 2.47 |
| UGGGUGU | 3.53 |
| GGGGAUC | 2.29 |
| GUCGGCU | -0.0252 |
| UUGGGAU | 2 |

| Sequence | RNAcompete 7-mer binding Z-score |
| --- | --- |
| AGGGGCU | 1.35 |
| AGGGUUU | 2.56 |
| GGGAUGC | 3.06 |
| UAGGUUG | 2.09 |
| GGGCGAC | 1.81 |
| UGGGAGG | 4.4 |
| CGACCGA | -0.519 |
| AUUGGUG | 2.27 |
| CAUAGGG | 1.51 |
| AGGUGGG | 3.76 |
| GGAACGG | 4.07 |
| AGUAUUC | -0.493 |
| CAUGGAG | 1.48 |
| GUAUGGA | 2.12 |
| GGAGGCU | 1.41 |
| GGUAUGA | 2.19 |
| AGAAGAG | 1.64 |
| AUCUACA | -0.568 |
| UGUACAU | -0.422 |
| AGCGGAA | 2.07 |
| GGAGUGA | 2.38 |
| GGGGGUU | 3.67 |
| AAGGUAU | 2.13 |

| Sequence | RNAcompete 7-mer binding Z-score |
| --- | --- |
| GCAUUCA | -0.396 |
| UAGGAAG | 1.72 |
| CAUCUCA | -0.798 |
| AGGAGAU | 1.41 |
| CUGGGUU | 1.53 |
| AGCUAUG | -0.168 |
| GGACAAU | 0.927 |
| UUGGUGG | 2.48 |
| AAGUGGA | 3.31 |
| UCGGUGA | 0.452 |
| GGGGGGG | 3.4 |
| ACGGUGG | 2.76 |
| AAAGGUA | 3.05 |
| GGAGAGA | 1.46 |
| CGGAUGU | 1.04 |
| CUCAAUC | -0.769 |
| CGGGGAU | 2.5 |
| UGGGGAG | 3.36 |
| AGGGGAU | 3.64 |
| GUGUAAA | 0.618 |
| UAGUAGU | -0.035 |
| AGACAGG | 1.59 |
| GAAGACG | 1.09 |

| Sequence | RNAcompete 7-mer binding Z-score |
| --- | --- |
| CGGGGUG | 3.76 |
| UGUGGGA | 2.87 |
| GGGCGAG | 3.37 |
| AAAGGGA | 4.42 |
| CCACGUA | -0.578 |
| GUAGGGA | 3.87 |
| CCAGGGG | 1.46 |
| AACGGUG | 1.56 |
| UUCGUAA | -0.802 |
| CACGGGU | 1.99 |
| AGAGAGG | 1.27 |
| AGGGGUC | 1.98 |
| AGCUAAG | -0.035 |
| UGGGGAC | 3.17 |
| GUACUGA | 0.0138 |
| GGGGAGA | 3.3 |
| UAACUAU | -0.617 |
| UAAGGUG | 2.16 |
| GGUAGGC | 1.92 |
| AUGGGUG | 4.03 |
| CGGGGGU | 3.46 |
| AAGGGGU | 4.48 |
| UUUGGGU | 2.47 |

| Sequence | RNAcompete 7-mer binding Z-score |
| --- | --- |
| AAAAGGU | 2.33 |
| CACAUGU | -0.448 |
| UGUGUCG | 0.043 |
| AUCUAAA | -0.451 |
| AGAGUGG | 2.81 |
| GUAGGUA | 2.15 |
| GGGGAGU | 2.84 |
| CCGACGC | -0.477 |
| UGUUCUC | -0.746 |
| GAGAAUC | 0.0593 |
| GGAGGUA | 3.28 |
| CGGGAAA | 2.41 |
| AGGGAGU | 2.96 |
| UUGAACG | -0.139 |
| AUCGGGU | 1.7 |
| UUGUUAC | -0.373 |
| GGUUAGG | 4.59 |
| UCACUUA | -0.724 |
| CUGGGAU | 1.11 |
| GAAAAGG | 4.26 |
| CAGGGAU | 2.36 |
| AAGGGCU | 1.62 |
| CUGAGGG | 1.81 |

| Sequence | RNAcompete 7-mer binding Z-score |
| --- | --- |
| GGAGGGA | 4.01 |
| CUCAGGU | -0.0447 |
| GGGGAGG | 3.64 |
| AAUUGGG | 2.54 |
| GCAGGCA | 0.495 |
| CGAGGUA | 1.57 |
| AUCACAU | -0.457 |
| GUAUCUC | -0.594 |
| GGUGCGG | 2.92 |
| GUAGUCA | 0.157 |
| AGAUGCG | 0.111 |
| AAAGGCG | 1.21 |
| GGCGGGU | 2.9 |
| CGGAUGA | 1.15 |
| AGCGGAU | 3.22 |
| UGGACGG | 3.09 |
| CGGUGGU | 1.64 |
| GAACGGU | 1.64 |
| UGGCUAG | 0.391 |
| GAUGGGA | 3.76 |
| UGACUCG | -0.487 |
| UUAGAAU | -0.152 |
| ACAUCGA | -0.48 |
